# Source: the OligoGym collection
# Target: GRK1
# Assay: pooled miR-30 sensor sort-seq; sequence = guide strand
# Conditions: shRNA
# Note: reference of the scale not given here.
row,Sequence,sensor-assay potency score (higher = more potent)
1,TTGTTCTCCACCTTCTCTCCAC,-0.0458
2,TTGTCCAGCAGCACGTTCTCGG,-0.903
3,TTTGCGTAGACAGTTTTGGAGT,-0.657
4,TAGACAGTTTTGGAGTCTGGGA,-1.3
5,TTAAGGTCCTTGAAGAGGGGGT,0.091
6,TAAACTTCGCCACTATCCCCTC,-0.678
7,TTGTTCAGCTTCTTGCAGGCAT,0.349
8,TAGTCCTCGATGTCTTTCCAGA,-1.36
9,TTGCCGGTCGCCTTCATCTGGC,-1.21

# Target: GRSF1
# Assay: as above
# Conditions: shRNA
row,Sequence,sensor-assay potency score (higher = more potent)
1,TCTGCTTGGAAATATCTCGATG,-0.758
2,TATACTTCCACATACCGCTGGC,-0.174
3,TTATATACTTAGCAGTAGGAAA,-1.31
4,TTTCTTCTTCTAAACAGTCCAC,-0.0512
5,TTCTTCTAAACAGTCCACTATG,-0.687
6,TCGATTACCAATTTCTTCCCTG,-0.139
7,ATGTATTCCATTCTCACCGTTG,-1.12
8,TTCTTCTTCTAAACAGTCCACT,-0.559
9,TAGCAGTAGGAAAAGATGCGAT,-0.689
10,TTGAGCATCGCTGCAACAGCAT,-0.486
11,TTCATGTTCTTCAAAGACCATT,-0.97
12,TAAGGCTTTCTGCACATCCTGC,-0.572

# Target: GSTO1
# Assay: as above
# Conditions: shRNA
row,Sequence,sensor-assay potency score (higher = more potent)
1,TTTCTCACTAGTAAGCAGGGCT,0.254
2,TGAGACTGTGGGATCTTCCTTC,0.458
3,TCTAAGATCATCTTCTGGCAAG,-0.832
4,TAGGCCAGCATAGTCTTCTTTA,-0.878
5,ATATTGATGACTTCATGCCTGA,-0.0136
6,AACTCTAAGATCATCTTCTGGC,-0.0597
7,TAACTTCATTGCTTCCAGCCGT,-0.351
8,TTATTAGTCAGAACCTCCTCTA,-0.622
9,TATTAGTCAGAACCTCCTCTAG,-0.847
10,TTTTCTTAAAGAACCACTCAGG,-0.256
11,TAGAGATAGAATTGCCACCAAA,-1.16
12,TCTAATAAAGCTTCCTACCAAG,-0.981

# Target: GTF2H5
# Assay: as above
# Conditions: shRNA
row,Sequence,sensor-assay potency score (higher = more potent)
1,TTGAATGATGAACTTCTTCCCC,-0.395
2,AATGATGAACTTCTTCCCCAGG,-1.25
3,ATCAATGTCTTGAATGATGAAC,-1.38
4,TCTTGAATGATGAACTTCTTCC,-0.75
5,TCTGCTATTACAAAGACGTGAG,0.353
6,TATTACAAAGACGTGAGTGTCA,0.236
7,TAACCAATTCTGCTATTACAAA,-1.59
